# Screens: PubChem, National Center for Advancing Translational Sciences (NCATS)
# TDP1 cell noCPT = qHTS for Inhibitors of human tyrosyl-DNA phosphodiesterase 1 (TDP1): qHTS in cells in absence of CPT; DT40 Tdp1-/- hTDP1 cells, no CPT, ATP luminescence, 48 h; Potency, µM (titrated, usually from 46.2 µM), for the others: at the top dose activity change, negative = growth inhibition, most hits filed as inhibitors; 15% of 420,000 active; AID 686978, 2013; also: nearly all actives have a fitted effect of over 55% in size
#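 Chicken DT40 Tdp1-/- cells complemented with human TDP1, screened without camptothecin (DMSO vehicle only), 400 cells/well. Compounds pin-transferred, cells incubated at 37 °C for at least 48 hr. Growth read as ATP-dependent luminescence (CellTiter-Glo, 30 min at RT).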
# KAT2A inh = inhibitors of human GCN5L2 histone acetyltransferase | Q92830 | GCN5L2 HAT assay, ThioGlo1 CoA-SH fluorescence | Potency, µM (highest dose often 58.9 µM), for the others: at the top dose activity change, negative = inhibition, hits mostly inhibitors | 0.21% of 390,000 active
#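 GCN5L2 (20 nM) in 50mM HEPES pH 7.5, 0.1mM EDTA, 0.01% Tween-20 preincubated 15 min with compounds at room temperature. Reaction started with H3(1-25) 75uM, acetyl-CoA 70uM, ThioGlo1 50uM; CoA-thiol fluorescence (Ex340/Em540) read at 0 and 20 min.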
# PLK1 PBD inh = inhibitors of human PLK1 polo-box domain binding; P53350; Plk1 PBD binding of FITC phosphopeptide, fluorescence polarization; Potency, µM, without a hit: max response, negative = inhibition, usual class: inhibitors; 2.8% of 360,000 active; AID 720504; also: series mostly up to about 57 µM; nearly all actives have a fitted effect of over 65% in size
# Target sequence (P53350 whole entry, looked up, the tested form may be a part): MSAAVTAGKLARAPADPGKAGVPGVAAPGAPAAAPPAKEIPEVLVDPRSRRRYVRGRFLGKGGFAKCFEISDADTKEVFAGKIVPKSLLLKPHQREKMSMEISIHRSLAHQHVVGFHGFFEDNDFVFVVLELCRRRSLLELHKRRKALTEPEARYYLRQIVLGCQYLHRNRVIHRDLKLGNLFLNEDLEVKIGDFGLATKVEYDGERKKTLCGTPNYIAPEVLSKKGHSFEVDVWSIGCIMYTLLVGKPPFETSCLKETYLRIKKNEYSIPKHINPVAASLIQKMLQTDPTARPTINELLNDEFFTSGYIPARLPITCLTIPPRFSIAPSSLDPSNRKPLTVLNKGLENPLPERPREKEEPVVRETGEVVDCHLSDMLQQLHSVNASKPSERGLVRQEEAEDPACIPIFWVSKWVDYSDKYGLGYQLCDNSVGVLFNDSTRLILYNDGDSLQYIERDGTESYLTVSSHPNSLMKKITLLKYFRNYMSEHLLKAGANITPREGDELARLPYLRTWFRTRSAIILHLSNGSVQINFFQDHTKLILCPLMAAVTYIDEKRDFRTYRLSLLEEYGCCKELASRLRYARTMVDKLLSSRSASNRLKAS
# TDP1 cell CPT = DT40-hTDP1 cell growth loss with CPT; chicken DT40 Tdp1-/-;hTDP1 cells + 20 nM CPT, ATP luminescence, 48 h; Potency, µM (series often up to 46.2 µM), without a hit: top-dose activity change, negative = growth inhibition, most hits filed as inhibitors; 12% of 420,000 active; AID 686979; also: nearly all actives have a fitted effect of over 55% in size
#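 Chicken DT40 Tdp1-/- cells stably complemented with human TDP1 were seeded at 400 cells/well in medium containing 20 nM camptothecin, exposed to pin-transferred compounds, and grown at 37 °C for at least 48 hr. Viability was read as ATP luminescence.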
# TDP1 block = blocks human tyrosyl-DNA phosphodiesterase 1; Q9NUW8; recombinant TDP1, AlphaScreen DNA substrate cleavage; Potency, µM (series often up to 130 µM), inactives show at the highest dose activity change, negative = inhibition, most hits filed as inhibitors; 0.28% of 350,000 active; also: nearly all actives have a fitted effect of over 40% in size
#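 Signal: AlphaScreen proximity between streptavidin donor and anti-FITC acceptor beads on intact substrate. Reaction: Tdp1 1 nM, substrate 15 nM final, 5 min RT after 15 min compound preincubation.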
# VDR inh = inhibitors of human vitamin D receptor; P11473; VDR-SRC2-3 peptide fluorescence polarization, 2 h; Potency, µM, inactives show max response, negative = inhibition, usual class: inhibitors; 0.93% of 400,000 active; AID 504847
#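 Fluorescence polarization assay measuring small-molecule disruption of VDR binding to the coregulator peptide SRC2-3. Compounds were pin-transferred (23 nl) into the reagent mix and incubated 2 h at room temperature before reading.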
# An asterisk follows results filed as active; ? = inconclusive; / = no result given; [ ] = remark or other dose. Compounds with a hit are over-represented: about 18% of the library has one in this group of screens. Calls follow the shape of the dose curve; as a rule, active = well fitted curve in the direction sought with a large enough effect; inconclusive = small, poorly fitted or top-dose-only effect, or another doubt; inactive = no such curve, though single readings can be large; an effect the other way counts as inactive or inconclusive. % is scaled to controls: 0 for no effect and ±100 for the full control effect; potency is read from the fitted curve at half-maximal effect.
SMILES,TDP1 cell noCPT,KAT2A inh,PLK1 PBD inh,TDP1 cell CPT,TDP1 block,VDR inh
O=C(CSC1=NCCN1)NC1CCCCCC1,18µM*,0%,-7%,?,2%,11%
O=C(COc1ccccc1)Nc1ccc(N2CCN(C(=O)c3ccco3)CC2)cc1,-27%,-5%,-12%,0%,3%,1%
Cc1ccc(N/C(N)=N/c2nc(CSc3ccccn3)cc(=O)[nH]2)c(C)c1,18µM*,-16%,-18%,?,6%,9%
CC1(C)C(=O)N(CC(=O)Nc2ccc(OC(F)(F)F)cc2)c2ccccc21,?,-9%,/,-27%,3%,12%
Cc1cc(NC(=O)CN2CCOCC2)n(-c2ccccc2)n1,-7%,-17%,-6%,2%,4%,-7%
COc1cccc(Cn2c(=O)c(C)nc3cnc(N4CCN(C)CC4)nc32)c1,?,-9%,/,?,/,-15%
COc1ccccc1S(=O)(=O)Cc1ccc(C(=O)N2CCN(c3ccccn3)CC2)o1,?,-3%,27µM*,?,8%,?
COc1ccc(-c2nnc(SCC(=O)N3CCCC3)o2)cc1OC,-17%,/,-4%,-19%,/,24%
CCOC(=O)N1CCN(S(=O)(=O)c2ccc(C(=O)Nc3sc4c(c3C(N)=O)CCN(CC)C4)cc2)CC1,21µM*,-6%,-14%,?,6%,46%
COc1ccc(CCn2nnc3ccccc3c2=O)cc1OC,?,/,-1%,-24%,/,/
CCN1C(=O)c2ccccc2Sc2ccc(NC(=O)c3ccc(C#N)cc3)cc21,16µM*,3%,/,21µM*,3%,14%
Cc1nc(NC(=O)C2CCCC2)sc1Cc1ccc2c(c1)OCO2,?,-11%,-2%,?,5%,15%
CC1Nc2ncnc(N3CCN(c4ccccc4)CC3)c2N(Cc2ccc(Cl)cc2)C1=O (stereo not given),18µM*,-4%,-10%,?,7%,-8%
COCCCn1c(SCC(=O)NC(C)C)nnc1-c1ccccc1,23µM*,-3%,7.5µM*,?,/,-18%
COc1cccc(NC(=O)NC2CCCc3ccccc32)c1 (stereo not given),?,-20%,3%,-22%,/,-13%
Fc1cccc(NC(=S)N2CCCC2)c1,-7%,-3%,-19%,27%,0%,20%
COc1ccc(-c2noc(CN3CCN(c4ccccc4)CC3)n2)cc1,-22%,-7%,-6%,?,4%,-19%
Cc1cc(N2CCN(C(=O)Oc3ccc([N+](=O)[O-])cc3)CC2)c2ccccc2n1,18µM*,/,-6%,?,/,/
O=C(NC(=S)N(Cc1ccccc1)Cc1ccccc1)C1CCCCC1,23µM*,1%,-1%,?,1%,4%
COc1ccc(C)cc1NC(=O)C(=O)NCC1(c2ccccc2)CCCC1,?,-7%,/,?,5%,13%
CCCCc1ccc(-n2nc3cc(C)c(NC(=O)c4ccc(C#N)cc4F)cc3n2)cc1,-24%,-2%,/,-10%,6%,-11%
C=CCn1c(N)c(C(=O)N2CCN(C)CC2)sc1=S,0%,-11%,?,2%,4%,4%
CCC(=O)N1CCc2cc(Br)cc(S(=O)(=O)CCC(=O)NCCc3cccc(C)c3)c21,23µM*,2%,/,16µM*,0%,-7%
CCOC(=O)N1CCN(c2c(N3CCN(c4ccc(OC)cc4)CC3)c(=O)c2=O)CC1,-25%,-14%,5%,-20%,-4%,-12%
Cc1ccc(NC(=O)CN(c2ccc(Cl)cc2)S(=O)(=O)c2cc([N+](=O)[O-])ccc2Cl)c(C)c1,15µM*,-4%,-10%,?,3%,-3%
SMILES,TDP1 cell noCPT,KAT2A inh,PLK1 PBD inh,TDP1 cell CPT,TDP1 block,VDR inh
O=C(CSc1nnc(-c2cccs2)n1-c1ccccc1)N1CCCc2ccccc21,16µM*,-3%,-1%,?,3%,4%
Cc1ccc(NC(=O)C2CCCN(C(=O)c3ccc(Cl)cc3)C2)cc1C (stereo not given),2.9µM*,-4%,11%,4.1µM*,3%,-3%
CCOC(=O)c1c(-c2ccccc2)oc2ccc(OCc3cccc(Br)c3)cc12,-28%,0%,/,-13%,0%[12.3 µM],-7%
O=C(COc1ccccc1)NC(NC(=S)Nc1ccccc1C(=O)O)C(Cl)(Cl)Cl (stereo not given),-20%,-2%,27µM*,-21%,-6%,?
O=C(COc1ccccc1Cl)NCCCNC(=O)c1cnccn1,-18%,-2%,-2%,-14%,/,6%
CC(Oc1ccccc1)C(=O)N1CCN(c2ccc(N3CCCCC3)nn2)CC1 (stereo not given),14%,-13%,0%,2%,/,10%
COc1ccc(CNC(=O)CN2CCN(C(c3ccccc3)c3ccccc3)CC2)cc1,?,-6%,-13%,18µM*,6%,0%
CCOC(=O)c1[nH]c(C)c(C(=O)OCC(=O)NCc2ccc(OC)c(OC)c2)c1C,?,-1%,-6%,?,-1%,11%
CC(C)C(=O)NCCc1nc2ccccc2n1CCc1ccccc1,21µM*,-3%,0%,?,5%,-2%
COc1ccc(CNC(=O)CC23CC4CC(CC(C4)C2)C3)cc1OC,-24%,-3%,-8%,?,/,2%
Cc1ccc(NC(=O)CN2C(=O)S/C(=C\c3cc(C)n(C)c3C)C2=O)cc1,-8%,-7%,-2%,-20%,0%,7%
CC(=O)Nc1ccc(-c2ccnc3c2CC(C(=O)NCc2ccccc2)O3)cc1 (stereo not given),0.018µM*,/,-8%,0.023µM*,/,/
CCC(C)(C)NC(=O)C(c1cccc(OC)c1)N(C(=O)CNC(=O)c1cccs1)c1cccnc1 (stereo not given),-20%,0%,-3%,-2%,-16%,-19%
CCC(=O)N1CCC1(C)C(=O)Nc1ccc2c(c1)OCO2 (stereo not given),-3%,/,-13%,2%,/,/
Cn1c(OCc2cccnc2)nc2c1c(=O)n(Cc1ccc(F)cc1)c(=O)n2C,12µM*,-1%,2%,21µM*,1%,-5%
